Measurements taken from PubChem BioAssay AID1159580 (chemical genetic matrix, 2015).
Where “and” joins values, the source holds several entries; their conditions need not be identical. Equal entries are not always repeated. Screen size: about 5,500 compounds; about 2,000 (36%) were called active. About 18% were inconclusive and are not listed. Some of the results follow. A number with no mark means an inactive call. Rule as the data show it: active = normalized growth mostly below about 0.91 (no sharp cut-off); inconclusive = no clear call, values can overlap the other calls; inactive = mostly above about 0.92.

Test: chemical genetic growth profiling, strain panel (AID 1159580);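 also: tested at 20 µM; growth read once vehicle control cultures reached saturation at 30 °C; 1 = growth at the plate median or of vehicle wells; lower values mean less growth of the strain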
Details: S. cerevisiae deletion strains, growth OD
[1] = locus YAR019C, strain CDC15, hits give low values
[2] = locus YBL105C, strain PKC1, hits give low values
[3] = locus YBR135W, strain CKS1, hits give low values
[4] = locus YBR136W, strain MEC1, hits give low values
[5] = locus YBR160W, strain CDC28, hits give low values
[6] = locus YDL017W, strain CDC7, hits give low values
[7] = locus YDL028C, strain MPS1, hits give low values
[8] = locus YDL101C, strain DUN1, hits give low values
[9] = locus YDL108W, strain KIN28, hits give low values
[10] = locus YDL132W, strain cdc53, hits give low values
[11] = locus YDL214C, strain PRR2, hits give low values
[12] = locus YDR052C, strain DBF4, hits give low values
[13] = locus YDR054C, strain cdc34, hits give low values
[14] = locus YDR226W, strain ADK1, hits give low values
[15] = locus YDR477W, strain SNF1, hits give low values
[16] = locus YER123W, strain YCK3, hits give low values
[17] = locus YER133W, strain GLC7, hits give low values
[18] = locus YFL009W, strain cdc4, hits give low values
[19] = locus YFL029C, strain CAK1, hits give low values
[20] = locus YFR003C, strain YPI1, hits give low values
[21] = locus YFR019W, strain FAB1, hits give low values
[22] = locus YFR028C, strain CDC14, hits give low values
[23] = locus YGR040W, strain KSS1, hits give low values
[24] = locus YGR052W, strain FMP48, hits give low values
[25] = locus YGR092W, strain DBF2, hits give low values
[26] = locus YHR030C, strain SLT2, hits give low values
[27] = locus YHR079C, strain IRE1, hits give low values
[28] = locus YHR082C, strain KSP1, hits give low values
[29] = locus YHR205W, strain SCH9, hits give low values
[30] = locus YIL147C, strain SLN1, hits give low values
[31] = locus YJL095W, strain BCK1, hits give low values
[32] = locus YJL128C, strain PBS2, hits give low values
[33] = locus YJL157C, strain FAR1, hits give low values
[34] = locus YJR016C, strain ILV3, hits give low values
[35] = locus YJR066W, strain TOR1 (second series), hits give low values
[36] = locus YJR066W, strain TOR1, hits give low values
[37] = locus YKL048C, strain ELM1, hits give low values
[38] = locus YKL067W, strain YNK1, hits give low values
[39] = locus YKL101W, strain HSL1, hits give low values
[40] = locus YKL193C, strain SDS22, hits give low values
[41] = locus YKL203C, strain TOR2, hits give low values
[42] = locus YLR113W, strain HOG1, hits give low values
[43] = locus YLR133W, strain CKI1, hits give low values
[44] = locus YLR403W, strain SFP1, hits give low values
[45] = locus YML070W, strain DAK1, hits give low values
[46] = locus YMR001C, strain CDC5, hits give low values
[47] = locus YMR205C, strain PFK2 (second series), hits give low values
[48] = locus YMR277W, strain FCP1, hits give low values
[49] = locus YNL006W, strain LST8, hits give low values
[50] = locus YNL020C, strain ARK1, hits give low values
[51] = locus YNL161W, strain CBK1, hits give low values
[52] = locus YNL183C, strain NPR1, hits give low values
[53] = locus YNL207W, strain RIO2, hits give low values
[54] = locus YNL222W, strain SSU72, hits give low values
[55] = locus YNL307C, strain MCK1 (second series), hits give low values
[56] = locus YOL078W, strain AVO1, hits give low values
[57] = locus YOL136C, strain PFK27, hits give low values
[58] = locus YOR061W, strain CKA2, hits give low values
[59] = locus YOR119C, strain RIO1, hits give low values
[60] = locus YOR231W, strain MKK1, hits give low values
[61] = locus YOR329C, strain SCD5, hits give low values
[62] = locus YPL031C, strain PHO85, hits give low values
[63] = locus YPL153C, strain RAD53, hits give low values
[64] = locus YPL209C, strain IPL1, hits give low values
[65] = locus YPL256C, strain CLN2, hits give low values
[66] = locus YPR025C, strain CCL1, hits give low values
[67] = locus YPR106W, strain ISR1, hits give low values
[68] = locus YPR111W, strain DBF20, hits give low values
[69] = strain NNK1, hits give low values
[70] = strain TSCII, hits give low values

For `Oc1ccc(N=Nc2ccccn2)c(O)c1`, the normalized growth [1] was 0.0954 (active), the normalized growth [2] was 0.0926 (active) and the normalized growth [3] was 0.0984 (active). For the same molecule, the normalized growth [4] was 0.0929 (active), the normalized growth [5] was 0.0967 (active) and the normalized growth [6] was 0.0946 (active). For the same molecule, the normalized growth [7] was 0.0969 (active), the normalized growth [8] was 0.103 (active) and the normalized growth [9] was 0.0995 (active). The normalized growth [10] was 0.0971 (active), the normalized growth [11] was 0.0962 (active) and the normalized growth [12] was 0.0928 (active). For the same molecule, the normalized growth [13] was 0.0989 (active), the normalized growth [14] was 0.0953 (active) and the normalized growth [15] was 0.102 (active). The normalized growth [16] was 0.108 (active), the normalized growth [17] was 0.103 (active) and the normalized growth [18] was 0.0975 (active). The normalized growth [19] was 0.0955 (active), the normalized growth [20] was 0.0966 (active) and the normalized growth [21] was 0.0923 (active). For the same molecule, the normalized growth [22] was 0.0968 (active), the normalized growth [23] was 0.0983 (active) and the normalized growth [24] was 0.121 (active). The normalized growth [25] was 0.0944 (active), the normalized growth [26] was 0.116 (active) and the normalized growth [27] was 0.12 (active). For the same molecule, the normalized growth [28] was 0.125 (active), the normalized growth [29] was 0.00344 (active) and the normalized growth [30] was 0.0967 (active). The normalized growth [31] was 0.104 (active), the normalized growth [32] was 0.102 (active) and the normalized growth [33] was 0.0922 (active). The normalized growth [34] was 0.0883 (active), the normalized growth [35] was 0.0985 (active) and the normalized growth [36] was 0.114 (active). For the same molecule, the normalized growth [37] was 0.113 (active), the normalized growth [38] was 0.101 (active) and the normalized growth [39] was 0.0988 (active). For the same molecule, the normalized growth [40] was 0.0969 (active), the normalized growth [41] was 0.102 (active) and the normalized growth [42] was 0.153 (active). The normalized growth [43] was 0.0924 (active), the normalized growth [44] was 0.00522 (active) and the normalized growth [45] was 0.103 (active). For the same molecule, the normalized growth [46] was 0.095 (active), the normalized growth [47] was 0.0981 (active) and the normalized growth [48] was 0.0981 (active). For the same molecule, the normalized growth [49] was 0.1 (active), the normalized growth [50] was 0.0963 (active) and the normalized growth [51] was 0.0956 (active). The normalized growth [52] was 0.123 (active), the normalized growth [53] was 0.0923 (active) and the normalized growth [54] was 0.0956 (active). For the same molecule, the normalized growth [55] was 0.0988 (active), the normalized growth [56] was 0.0959 (active) and the normalized growth [57] was 0.0997 (active). The normalized growth [58] was 0.097 (active), the normalized growth [59] was 0.108 (active) and the normalized growth [60] was 0.118 (active). The normalized growth [61] was 0.0939 (active), the normalized growth [62] was 0.101 (active) and the normalized growth [63] was 0.1 (active). The normalized growth (locus YPL204W, strain HRR25, hits give low values) was 0.102 (active), the normalized growth [64] was 0.0941 (active) and the normalized growth [65] was 0.155 (active). For the same molecule, the normalized growth [66] was 0.0983 (active), the normalized growth [67] was 0.0922 (active) and the normalized growth [68] was 0.103 (active). The normalized growth [69] was 0.0965 (active) and the normalized growth [70] was 0.0967 (active).

For `COc1cc(CC/C(C)=N/O)ccc1OCc1ccc(Cl)cc1Cl`, the normalized growth (locus YAL013W, strain DEP1, hits give low values) was 0.908 (active), the normalized growth [1] was 0.977 and the normalized growth [2] was 0.972. For the same molecule, the normalized growth [3] was 0.978, the normalized growth [4] was 0.977 and the normalized growth [5] was 0.981. The normalized growth (locus YBR229C, strain ROT2, hits give low values) was 0.934, the normalized growth (locus YCL061C, strain MRC1, hits give low values) was 0.931 and the normalized growth [6] was 0.979. For the same molecule, the normalized growth [7] was 0.978, the normalized growth [8] was 0.992 and 0.922 and the normalized growth [9] was 0.978. For the same molecule, the normalized growth [10] was 0.982, the normalized growth (locus YDL134C, strain PPH21, hits give low values) was 0.925 and the normalized growth [11] was 0.944. The normalized growth [12] was 0.989, the normalized growth [13] was 0.998 and the normalized growth (locus YDR150W, strain NUM1, hits give low values) was 0.911. For the same molecule, the normalized growth [14] was 1, the normalized growth [15] was 0.952 and the normalized growth (locus YEL061C, strain CIN8, hits give low values) was 0.929. It also gave a normalized growth [16] of 0.939, a normalized growth [17] of 0.937 and a normalized growth [18] of 0.968. The normalized growth [19] was 0.98, the normalized growth [20] was 0.976 and the normalized growth [21] was 0.953. It also gave a normalized growth [22] of 0.984, a normalized growth [23] of 0.948 and a normalized growth [24] of 0.973. The normalized growth (locus YGR078C, strain PAC10, hits give low values) was 0.92 (active), the normalized growth [25] was 0.952 and the normalized growth [26] was 0.242 (active) and 0.801 (active). The normalized growth [27] was 0.885, the normalized growth [28] was 1.02 and the normalized growth (locus YHR087W, strain rtc3, hits give low values) was 0.935. For the same molecule, the normalized growth [29] was 0.939, the normalized growth [30] was 0.982 and the normalized growth [31] was 0.938. It also gave a normalized growth [32] of 0.932, a normalized growth [33] of 0.918 and a normalized growth [34] of 0.978. The normalized growth (locus YJR043C, strain POL32, hits give low values) was 0.91 (active), the normalized growth [35] was 0.913 and the normalized growth [36] was 1.01. The normalized growth (locus YJR075W, strain HOC1, hits give low values) was 0.879 (active), the normalized growth [37] was 0.986 and the normalized growth [38] was 0.942. For the same molecule, the normalized growth [39] was 0.949, the normalized growth (locus YKL190W, strain CNB1, hits give low values) was 0.762 (active) and the normalized growth [40] was 0.979. For the same molecule, the normalized growth [41] was 0.972, the normalized growth (locus YLR039C, strain RIC1, hits give low values) was 0.694 (active) and the normalized growth (locus YLR058C, strain SHM2 (second series), hits give low values) was 0.976. For the same molecule, the normalized growth (locus YLR085C, strain ARP6, hits give low values) was 0.307 (active), the normalized growth [42] was 0.881 and the normalized growth [43] was 0.944. The normalized growth (locus YLR262C, strain YPT6, hits give low values) was 0.803 (active), the normalized growth [44] was 0.942 and the normalized growth [45] was 0.936. For the same molecule, the normalized growth (locus YML094W, strain GIM5, hits give low values) was 0.865 (active), the normalized growth [46] was 0.971 and the normalized growth [47] was 0.965. For the same molecule, the normalized growth (locus YMR219W, strain ESC1, hits give low values) was 0.998, the normalized growth (locus YMR263W, strain SAP30, hits give low values) was 0.912 and the normalized growth [48] was 0.979. The normalized growth [49] was 0.974, the normalized growth [50] was 0.935 and the normalized growth (locus YNL153C, strain GIM3, hits give low values) was 0.94. It also gave a normalized growth [51] of 0.976, a normalized growth [52] of 0.978 and a normalized growth [53] of 0.979. The normalized growth [54] was 0.98, the normalized growth (locus YNL298W, strain CLA4 (second series), hits give low values) was 0.784 (active) and the normalized growth [55] was 0.932. For the same molecule, the normalized growth (locus YNL322C, strain KRE1, hits give low values) was 0.98, the normalized growth (locus YNR030W, strain Alg12, hits give low values) was 0.803 (active) and the normalized growth (locus YOL006C, strain TOP1, hits give low values) was 0.579 (active). The normalized growth [56] was 0.983, the normalized growth [57] was 0.921 and the normalized growth [58] was 0.966. For the same molecule, the normalized growth [59] was 1.02, the normalized growth [60] was 0.929 and the normalized growth [61] was 0.976. The normalized growth [62] was 0.94, the normalized growth (locus YPL055C, strain LGE1, hits give low values) was 0.727 (active) and the normalized growth [63] was 0.95. For the same molecule, the normalized growth [64] was 0.976, the normalized growth (locus YPL241C, strain CIN2, hits give low values) was 0.822 (active) and the normalized growth [65] was 0.863 (active). For the same molecule, the normalized growth [66] was 0.979, the normalized growth [67] was 0.976 and the normalized growth [68] was 0.993. The normalized growth (locus YPR135W, strain CTF4, hits give low values) was 0.388 (active), the normalized growth [69] was 0.976 and the normalized growth [70] was 0.973.
